Laboratory results published in PubChem BioAssay AID623870 (Broad Institute, 2012).
Screen size: about 390,000 compounds; about 2,600 (0.67%) were called active. The full list was thinned out, with actives kept by preference. Unmarked numbers belong to inactive results.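 The calls were made as follows: active = mean inhibition of replicates at least 50% and at least half of replicates each reaching 50%; inconclusive = half or more replicates reach 50% but mean below 50%; inactive = the rest.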

Biological target: Transforming acidic coiled-coil-containing protein 3 (Homo sapiens) (UniProt Q9Y6A5)
Assay: inhibitors of ARNT PAS-B binding to TACC3 – biochemical, AlphaScreen, single concentration, primary screen (AID 623870);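 also: 0% = complete ARNT plus TACC3 wells and 100% = ARNT alone without TACC3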
Conditions: AlphaScreen His-ARNT PAS-B/GST-TACC3 binding, luminescence; at 9.99 µM; stronger effect = higher value; TACC3 fragment carries E629A point mutation

Compound	inhibition
COc1ccc(S(=O)(=O)N(C)C[C@@H]2OCc3ccccc3-c3ccccc3C(=O)N([C@@H](C)CO)C[C@@H]2C)cc1	-0.955%
Cc1ccc(S(=O)(=O)N2CCCC2CO)cc1 (configuration not stated)	-6.07%
C/C=C/c1cnc2c(c1)C(=O)N([C@H](C)CO)C[C@H](C)[C@@H](CN(C)S(=O)(=O)c1ccccc1F)O2	-4.04%
CCN(C[C@H]1[C@H](c2ccc(-c3ccccc3)cc2)[C@H](CO)N1CC1CC1)C(C)=O	2.62%
O=C(NCCN1C(=O)C2C3C=CC(C3)C2C1=O)Nc1ccccn1 (configuration not stated)	0.008%
COCC#Cc1cnc2c(c1)C(=O)N([C@@H](C)CO)C[C@@H](C)[C@@H](CN(C)C(=O)Nc1ccc(OC)cc1)O2	4.88%
COc1ccccc1S(=O)(=O)N[C@@H]1C=C[C@H](CC(=O)N2CCOCC2)O[C@@H]1CO	-20.1%
CO[C@H]1CN(C)C(=O)c2cc(NC(=O)C3CCOCC3)ccc2OC[C@@H](C)N(Cc2cccnc2)C[C@@H]1C	-4.49%
NC(=O)C1CCN(C(=O)COc2cccc3cccnc23)CC1	-5.01%
O=S(=O)(c1ccccc1)N1C[C@@H]2[C@H](c3ccccc31)[C@H](CO)N2Cc1ccccn1	32.5% (active)
C[C@@H]1CN([C@@H](C)CO)C(=O)c2cccc(NC(=O)c3ccncc3)c2O[C@H]1CN(C)S(=O)(=O)c1ccc(F)cc1	-8.57%
O=C1O[C@@H](c2ccccc2)[C@@H](c2ccccc2)N2[C@@H](c3ccccc3OCCO)[C@]3(C(=O)Nc4ccccc43)[C@@H](C(=O)N3CCCCCCC3)[C@H]12	29.4%
CC[C@]1(O)C[C@@H]2CN(CCc3c([nH]c4ccccc34)[C@@](C(=O)OC)(c3cc4c(cc3OC)N(C)[C@H]3[C@@](O)(C(=O)OC)[C@H](OC(C)=O)[C@]5(CC)C=CCN6CC[C@]43[C@@H]65)C2)C1	16%
O=C(C[C@@H]1C[C@H]2c3cc(NC(=O)C4CCOCC4)ccc3O[C@H]2[C@H](CO)O1)NCc1ccc2c(c1)OCO2	-5.45%
CCOC(=O)c1nn(-c2cccc(C)c2)cc1C(=O)c1ccccc1	25.6%
COc1ccc(S(=O)(=O)N(C)C[C@H]2OCCCC[C@@H](C)Oc3ccc(NC(=O)CCC(F)(F)F)cc3C(=O)N([C@@H](C)CO)C[C@H]2C)cc1	-1.27%
C[C@H]1CN([C@@H](C)CO)C(=O)c2cc(NC(=O)NC3CCCCC3)ccc2O[C@@H]1CN(C)C(=O)Nc1cccc2ccccc12	0.153%
CO[C@H]1O[C@H](CO)[C@@H](OC(=O)Nc2ccccc2-c2ccccc2)[C@H](OC(=O)Nc2ccccc2)[C@H]1OC(=O)Nc1ccccc1	0.749%
O=C(NNC1=NCCC1)c1cccc(S(=O)(=O)N2CCCCC2)c1	30.6%
Cc1cccc(-n2cnc(C(=O)Nc3cccnc3)c2)n1	-3.7%
Cc1cccc(-c2ccc([C@@H]3[C@@H](CO)N4CCCCN(S(=O)(=O)c5cccs5)C[C@H]34)cc2)c1	14.3%
Cc1ccc(NC(=O)CSc2nn3c(=O)c(C)nnc3s2)cc1Cl	56.2% (active)
CCCN1C[C@@H](C)[C@H](OC)CN(C)C(=O)c2ccc(NC(=O)C3CCOCC3)cc2OC[C@@H]1C	-0.135%
N#C[C@@H]1[C@@H](c2ccc(-c3cccnc3)cc2)[C@H](CO)N1C(=O)Nc1ccc(F)cc1	-8.19%

Compound	inhibition
Cn1c(N)c(C(=O)COC(=O)c2ccc3ccccc3c2)c(=O)n(C)c1=O	-4.71%
COc1cc(C(=S)NCc2ccccc2)cc(Br)c1O	49.6% (active)
COCC#Cc1cnc2c(c1)C(=O)N([C@@H](C)CO)C[C@@H](C)[C@H](CN(C)C(=O)c1cnccn1)O2	4.05%
Cc1noc(C)c1NC(=O)Nc1ccc2c(c1)C(=O)N([C@H](C)CO)C[C@H](C)[C@H](CN(C)Cc1ccc(C(=O)O)cc1)OCCCC[C@H](C)O2	-1.31%
CO[C@@H]1CN(C)C(=O)c2ccc(NC(=O)Nc3ccccc3)cc2OC[C@H](C)N(C(=O)CC2CC2)C[C@@H]1C	-5.39%
CC(C)NC(=O)N(C)C[C@H]1Oc2cc(C#Cc3ccccn3)ccc2S(=O)(=O)N([C@H](C)CO)C[C@@H]1C	-1.38%
CN(C(=O)c1ccccc1)c1nccnc1C#N	48.5% (active)
COc1ccccc1Nc1nc(N)nc(CN(C)C2CCCCC2)n1	54% (active)
C[C@@H]1CCCCO[C@@H](CN(C)S(=O)(=O)c2cn(C)cn2)[C@H](C)CN([C@H](C)CO)C(=O)c2cc(NC(=O)NC3CCCCC3)ccc2O1	-15%
COc1ccc(NC(=O)N(C)C[C@H]2Oc3c(NC(=O)NC(C)C)cccc3C(=O)N([C@@H](C)CO)C[C@H]2C)cc1	-14%
CCc1cc(=O)oc2c(C)c(OCC(=O)NCCN3CCOCC3)ccc12	-0.887%
CN1C[C@H]2[C@@H](c3ccccc31)[C@@H](CO)N2C(=O)Nc1ccccc1	-0.471%
COc1cc(C2C(C(=O)Nc3ccccc3OC)=C(C)Nc3ncnn32)ccc1O (configuration not stated)	7.59%
CC(=O)Nc1ccc2c(c1)C(=O)N(C)[C@H]1CC[C@@H](CC(=O)NCC3CC3)O[C@H]1CO2	-14.7%
Cc1ccc(CC2CC(=O)N(c3nc(C)cc(C)n3)C2=O)cc1 (configuration not stated)	-8.57%
Cc1noc(C)c1NC(=O)N[C@H]1C=C[C@@H](CC(=O)Nc2ccccc2)O[C@H]1CO	-3.76%
C/C=C/c1ccc2c(c1)O[C@@H](CN(C)C(=O)Cc1ccccn1)[C@@H](C)CN([C@H](C)CO)S2(=O)=O	-2.68%
CN(c1ccccc1)S(=O)(=O)c1ccc(C(=O)N2CCN(c3ccccc3Cl)CC2)cc1	-20.3%
CN1C(=O)c2cc(NC(=O)Nc3ccccc3Cl)ccc2OC[C@H]2O[C@H](CC(=O)NCCCN3CCOCC3)CC[C@H]21	-6.44%
COc1cccc(C(=O)Nc2ccc3c(c2)C(=O)N(C)[C@@H]2CC[C@H](CC(=O)NCC4CC4)O[C@@H]2CO3)c1	-14.2%
O=C(O)c1ccc(/C=N/Nc2nc(N3CCCCC3)nc(N3CCCCC3)n2)cc1	45% (active)
O=C(N/N=C/c1cccc2cccnc12)[C@H]1C[C@@H]1c1ccccc1	73.3% (active)
O=C(Nc1nnc(-c2ccco2)o1)c1ccc(S(=O)(=O)N2CCOCC2)cc1	79.1% (active)
